Screening data deposited in PubChem by several laboratories.
Most compounds without a hit are left out; they make up all but 3.3% or so of the library.
SMARCA2 act = SMARCA2 (BRM) function activators, primary screen, cell-based, luminescence, high throughput | MG213 cells, MMTV-luciferase reporter, dexamethasone, overnight | activation, % at 9.1 µM | 1% of 370,000 active | AID 652017, 2013; in the data active = activation above about 7.8%
Jurkat NFkB inh = inhibitors of induced NF-kB luciferase reporter, primary screen, TCR NF-kB activation inhibitor project, cell-based, luminescence, uHTS; 0.53% of 330,000 active; Jurkat, PMA/ionomycin-induced NF-kB luciferase reporter; inhibition, % at 4 µM; in the data active = inhibition above about 50%
esBAF inh = Bmi1 luciferase reporter increase in mESCs, primary screen, esBAF inhibitor project, mouse ES cells, Bmi1 luciferase knock-in, single point; 24 h; 100% = twice the neutral-well signal; AID 602393, 2012; reporter increase, % at 12.5 µM; 2% of 350,000 active; in the data active = activation above about 40%;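 also: a rise in the Bmi1 reporter signal indicates esBAF inhibition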
697 NFkB inh = inhibitors of PMA/ionomycin-induced NF-kB reporter, 697 cells, primary screen, B-cell NF-kB inhibitor project, cell-based, luminescence, uHTS. 697 B-cell NF-kB luciferase reporter, 16 h. inhibition, % at 4 µM. 0.33% of 330,000 active; in the data active = inhibition above about 35%
Gli-Sufu antag = Gli-Sufu pathway antagonists, primary screen, luciferase luminescence, Sufu-KO-LIGHT cells, uHTS | 0.74% of 340,000 active | Sufu-KO-LIGHT fibroblasts, Gli luciferase reporter luminescence | inhibition, % at 5 µM | AID 588413, 2011;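 active = inhibition above about 55%, limit read from the data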
Gli antag conf = Gli-SUFU pathway antagonists, confirmation, single concentration, luciferase luminescence, Sufu-KO-LIGHT cells; shares compounds with Gli-Sufu antag; Gli luciferase reporter; inhibition, % at 5 µM; 40% of 2,500 active;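 active = mean inhibition at 5 µM reaching about 45%, limit read from the data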
SufuKO cytotox = cytotoxicity in Sufu-KO-LIGHT cells, confirmation, cytotoxicity control for Gli-SUFU antagonist project, cell-based, ATP luminescence, single concentration; cytotoxicity, % at 5 µM; shares compounds with Gli-Sufu antag; AID 651994, 2013; 32% of 2,500 active;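 active = mean cytotoxicity at 5 µM above about 25%, limit read from the data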;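 also: cells exposed to compound overnight for roughly 16 to 18 hours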
Wnt3a cs = Wnt3a reporter signal inhibition, confirmation, counter-screen for Gli-SUFU antagonist project, Wnt-LIGHT cells, luminescence, single concentration; inhibition, % at 6.25 µM; AID 651995, 2013; Wnt3a-driven luciferase reporter; shares compounds with Gli-Sufu antag; 20% of 2,500 active;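 active = mean inhibition above about 25%, limit read from the data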
Each line names hits and unclear results; the compound was inactive in the other large screens (follow-up assays come after a bar, where shown).

O=C(N[C@H]1CC[C@@H](CCNS(=O)(=O)Cc2ccccc2)O[C@H]1CO)c1ccc2c(c1)OCO2	none (no result: SMARCA2 act, Jurkat NFkB inh, 697 NFkB inh, Gli-Sufu antag)
CN(C)CCCNC(=O)C[C@@H]1CC[C@H]2[C@@H](COC[C@H](O)CN2Cc2cccc(Cl)c2)O1	none (no result: SMARCA2 act, Jurkat NFkB inh, 697 NFkB inh, Gli-Sufu antag)
CCOc1ccccc1Oc1coc2cc(O)ccc2c1=O	none
O=C(C[C@H]1C[C@H]2c3cc(NC(=O)C4CCC4)ccc3O[C@H]2[C@@H](CO)O1)NCC1CC1	none (no result: SMARCA2 act, Jurkat NFkB inh, 697 NFkB inh, Gli-Sufu antag)
O=C(NCC[C@H]1CC[C@@H](NC(=O)C2CC2)[C@@H](CO)O1)c1cc(Cl)cc(Cl)c1	none (no result: SMARCA2 act, Jurkat NFkB inh, 697 NFkB inh, Gli-Sufu antag)
O=C(/C=C/c1ccc(S(=O)(=O)N2CCOCC2)cc1)NCc1ccccc1F	none | Gli antag conf inactive | SufuKO cytotox inactive | Wnt3a cs inactive
Cc1ccccc1-n1nc(C(=O)c2cccs2)cc(-c2nc3ccccc3[nH]2)c1=N	Gli-Sufu antag 59 (no result: esBAF inh) | Gli antag conf inactive | SufuKO cytotox inactive | Wnt3a cs inactive
CSc1ccccc1OCc1cc(C(=O)NC(C)Cc2cccc(C)n2)no1 (stereo not given)	none (no result: esBAF inh)
CCCOc1ccc(NC(=O)c2cc3cc(C)ccc3[nH]2)cc1	none
Cc1c(C(=O)OCC(=O)N2CC(=O)Nc3ccccc32)oc2ccccc12	Gli-Sufu antag 94 | Gli antag conf inactive | SufuKO cytotox inactive | Wnt3a cs inactive
COc1cccc(COc2cc3ccccc3nc2C)c1	none | Gli antag conf 58 | SufuKO cytotox 30 | Wnt3a cs inactive
O=C(CCN1CCN(C/C=C/c2ccccc2)CC1)Nc1ccc(Cl)cc1	none (no result: esBAF inh) | Gli antag conf inactive | SufuKO cytotox inactive | Wnt3a cs inactive
Cc1ccc(NC(=S)Nc2ccc(OC(F)F)c(Cl)c2)cc1Cl	Gli-Sufu antag 56 (no result: Jurkat NFkB inh, 697 NFkB inh) | Gli antag conf inactive | SufuKO cytotox inactive | Wnt3a cs inactive
COc1ccc(S(=O)(=O)Nc2ccc(N3CCOCC3)cc2)cc1	none
Cc1ccc(C2=C(CC(=O)O)C(=O)CC2)cc1	Gli-Sufu antag 55 (no result: esBAF inh) | Gli antag conf inactive | SufuKO cytotox inactive | Wnt3a cs inactive
Cc1noc(C)c1NC(=O)N(C)C[C@@H]1Oc2ccc(NS(C)(=O)=O)cc2CC(=O)N([C@H](C)CO)C[C@@H]1C	none (no result: SMARCA2 act, Jurkat NFkB inh, 697 NFkB inh, Gli-Sufu antag)
CCc1ccc2c(c1)CCCN2C(=O)c1ccccc1C(=O)O	none | Gli antag conf inactive | SufuKO cytotox inactive | Wnt3a cs inactive
Cc1cc2c(cc(C(=O)OCC(=O)NCc3cccs3)n2C(C)C)o1	none (no result: SMARCA2 act, esBAF inh) | Gli antag conf inactive | SufuKO cytotox 56 | Wnt3a cs inactive
CCOc1ccc(NS(=O)(=O)c2ccc(C(=O)N3CCCC(C)C3)cc2)cc1 (stereo not given)	Gli-Sufu antag 57 | Gli antag conf inactive | SufuKO cytotox inactive | Wnt3a cs inactive
C[C@@H]1CN([C@@H](C)CO)C(=O)c2cc(NC(=O)NC3CCCCC3)ccc2O[C@H]1CN(C)S(=O)(=O)c1cn(C)cn1	none (no result: SMARCA2 act, Jurkat NFkB inh, 697 NFkB inh, Gli-Sufu antag)
Cc1ccsc1/C=C1\SC(N)=NC1=O	none (no result: esBAF inh)
Cc1ccc(Cl)cc1S(=O)(=O)N1CCC(C(=O)NC2CCN(Cc3ccccc3)CC2)CC1	none | Gli antag conf inactive | SufuKO cytotox inactive | Wnt3a cs inactive
C[C@H](CO)N1C[C@H](C)[C@@H](CN(C)C(=O)NC2CCCCC2)Oc2ccc(NC(=O)Cc3cn(C)c4ccccc34)cc2C1=O	none (no result: SMARCA2 act, Jurkat NFkB inh, 697 NFkB inh, Gli-Sufu antag)
CCOc1ccc(NS(=O)(=O)c2cccc(C(=O)N3CCN(C/C=C/c4ccccc4)CC3)c2)cc1	none (no result: Jurkat NFkB inh, 697 NFkB inh) | Gli antag conf inactive | SufuKO cytotox inactive | Wnt3a cs inactive
COC(=O)[C@H]1[C@H](CO)[C@H]2Cn3c(ccc(-c4ccc(F)cc4)c3=O)[C@H]2N1C	none (no result: SMARCA2 act, Jurkat NFkB inh, 697 NFkB inh, Gli-Sufu antag)
O=C(NCCCN1CCC(Cc2ccccc2)CC1)c1ccc2nc(N3CCOCC3)sc2c1	none (no result: esBAF inh)
O=[N+]([O-])c1ccc(S(=O)(=O)N2CCN(c3ccc(N4CCOCC4)nn3)CC2)cc1	none (no result: esBAF inh) | Gli antag conf inactive | SufuKO cytotox inactive | Wnt3a cs inactive
CC(C)c1[nH]nc2c1C(c1cccnc1)C(C#N)=C(N)O2 (stereo not given)	none
COCC(C)n1c(C)cc(C(=O)COC(=O)c2cc(=O)[nH]c3ccccc23)c1C (stereo not given)	none | Gli antag conf 69 | SufuKO cytotox 26 | Wnt3a cs 81
Cc1ccc(NC(=O)Cn2nc(-c3ccccc3Cl)ccc2=O)c(Br)c1	Gli-Sufu antag 57 | Gli antag conf inactive | SufuKO cytotox inactive | Wnt3a cs inactive
Cc1cccc(-n2ncc3c(N(C)C4CCCCC4)ncnc32)c1	Gli-Sufu antag 56 | Gli antag conf 76 | SufuKO cytotox 69 | Wnt3a cs 99
O=C(NCCc1ccccc1)c1ccc(Cl)nc1	none
COc1ccc(C(=O)Nc2ccccc2NC(=O)c2ccc(OC)cc2)cc1	none
COc1ccc(S(=O)(=O)Nc2cccc3c2O[C@@H](CN(C)C)[C@@H](C)CN([C@@H](C)CO)C3=O)cc1	none (no result: SMARCA2 act, Jurkat NFkB inh, 697 NFkB inh, Gli-Sufu antag)
COC(=O)c1[nH]c2c(c1C)C(=O)CC(c1ccccc1)C2 (stereo not given)	Gli-Sufu antag 57 | Gli antag conf 52 | SufuKO cytotox 53 | Wnt3a cs inactive
CCOC(=O)c1c(NC(=O)COc2cccc3c2CCN(C)C3=O)sc2c1CCC2	Gli-Sufu antag 58 (no result: esBAF inh) | Gli antag conf inactive | SufuKO cytotox inactive | Wnt3a cs inactive
Cc1cccnc1NS(=O)(=O)c1cccc([N+](=O)[O-])c1	none (no result: esBAF inh)
COc1ccc(NS(=O)(=O)c2ccc(NC(=O)c3ccc(CN4CCOCC4)cc3)cc2)cc1	Gli-Sufu antag 57 | Gli antag conf inactive | SufuKO cytotox inactive | Wnt3a cs inactive
COc1ccc(-n2nc(C(=O)c3cccs3)cc(-c3nc4ccccc4[nH]3)c2=N)cc1	Gli-Sufu antag 98 | Gli antag conf inactive | SufuKO cytotox inactive | Wnt3a cs inactive
COCC(=O)N1[C@H](CO)[C@@H]2c3ccccc3N(C(=O)c3ccncc3)C[C@@H]21	none (no result: SMARCA2 act, Jurkat NFkB inh, 697 NFkB inh, Gli-Sufu antag)
O=C(NC1CCCc2ccccc21)c1ccc(Br)cc1 (stereo not given)	none (no result: esBAF inh)
Cc1ccc(S(=O)(=O)NCCC2=CCCCC2)cc1C(N)=O	Gli-Sufu antag 58 | Gli antag conf 47 | SufuKO cytotox inactive | Wnt3a cs inactive
